Data on 91 molecules can be found in PubChem BioAssay AID463173 (ICCB-Longwood Screening Facility, Harvard Medical School, 2010).

Structures are written as SMILES. Screen size: about 52,000 compounds; about 4,300 (8.3%) were called active. No stated cut-off is given here; in the data, active means survival mostly below about 52% (no sharp cut-off); inactive means mostly above about 56%. For the sample, actives were picked, then their nearest neighbours and some compounds at random.

For this test, the system named is DeltatarO mutant. The test can be described thus: growth inhibition of S. aureus wild type versus tarO mutant, primary screen, teichoic acid synthesis inhibitors, RN4220, OD600 (AID 463173). The conditions noted are these: OD600, 18 h, hits give low values, screened at 18.75 µg/mL (by protocol).
For `Cc1nc2c(-c3ccccc3)c(C)nn2c(C)c1CCC(=O)NCc1ccc(F)cc1`, the survival is 94% (inactive).

Take `COc1cccc(/C=N/c2nc3ccccc3n2C)c1O`: the survival was 122% (inactive).

For the molecule `Cc1ccc(CCNC(=O)c2c(C)oc3ncn(CC(C)C)c(=O)c23)cc1`, the survival was 119% (inactive).

As to `Cn1nc(C(=O)N2CCN(c3ccccc3)CC2)c2c1-c1ccccc1SC2`, the survival was 80% (inactive).

With `COc1ccc2nc(-c3ccc(N)cc3)[nH]c2c1`, the survival was 58% (inactive).

For the molecule `Cc1ccc(C(=O)N2CCCn3c2nc2ccccc23)cc1`, the survival was 70% (inactive).

On to `COc1ccccc1NC(=O)Cn1c(=O)n(-c2cccc(Cl)c2)c(=O)c2sc3ccccc3c21`, for which the survival is 103% (inactive).

`CCOc1cc(/C=C(\C#N)C(=O)Nc2ccc(C)cc2)ccc1OCc1cc(=O)n2nc(CC)sc2n1`: the survival was 68% (inactive).

With `CCOc1ccc(N2CC(NC(=O)c3ccc(S(=O)(=O)N4CCCC4)cc3)CC2=O)cc1` (stereo unspecified), the survival was 87% (inactive).

Regarding `COc1ccc(Cl)cc1NC(=O)c1sc2nc(-c3ccc(OC)c(OC)c3)ccc2c1N`, the survival was 124% (inactive).

With `CCc1ccccc1NC(=O)NC(CC)Cn1nnc2ccccc2c1=O` (stereo unspecified), the survival is 61% (inactive).

With `Cc1ccc(CNS(=O)(=O)c2cc3c(cc2Cl)NC(=O)CO3)o1`, the survival was 106% (inactive).

For the molecule `CCOc1ccc(CNCc2c(C(=O)O)c(C)n(Cc3c(F)cccc3Cl)c2C)cc1OC`, the survival was 56% (inactive).

For the molecule `O=C(CO)N/N=C\c1c(F)cccc1Cl`, the survival was 51% (inactive).

With `Cc1cccc(CNC(=O)CCCN2C(=O)CCn3nc(-c4cn(C)c5ccccc45)cc32)c1`, the survival is -5% (active).

Turning to `COc1ccc(CCC(=O)NCc2ccc3c(c2)CCN3C(=O)c2ccc(C)cc2)cc1`, the survival was 75% (inactive).

`Cc1ccc(Cl)cc1N1CCN(C(=O)CCSCc2ccccc2F)CC1`: the survival is 89% (inactive).

With `CN1CCN(CCCNC(=O)c2cnn(-c3ccccc3)c2-n2cccc2)CC1`, the survival is 87% (inactive).

Turning to `O=C(Nc1ccccc1C(=O)OCc1cc(=O)n2c3c(sc2n1)CCCC3)c1cccc(Cl)c1`, the survival is 69% (inactive).

As to `CC(=O)N1CCc2c(sc3c2c(=O)n(-c2cccc(Cl)c2C)c(=O)n3Cc2ccccc2C)C1`, the survival is 61% (inactive).

On to `O=C(CCSCc1ccc(Cl)cc1)NCc1ccc(F)cc1Cl`, for which the survival was 88% (inactive).

For `COc1ccc(Cn2c(SCc3ccc(C(=O)NC4CCCC4)cc3)nc3cccnc32)cc1`, the survival was 69% (inactive).

For `Cc1cc(C(=O)Nc2cccc(C(F)(F)F)c2)c2c(C)nn(-c3cccc(F)c3)c2n1`, the survival was 17% (active).

Take `CCOC(=O)c1c(-c2ccccc2)oc2ccc(N(C(C)=O)S(=O)(=O)c3cc(C)ccc3C)cc12`: the survival is 54% (inactive).

As to `COc1ccc(S(=O)(=O)c2cn(CC(=O)Nc3cc(C)ccc3C)c3ccccc3c2=O)cc1`, the survival was 86% (inactive).

On to `Cc1ccc(-n2nnnc2CNC(=O)c2ccccc2)cc1C`, for which the survival is 144% (inactive).

Regarding `COc1ccc(OC)c(NC(=O)c2cc3c(n(-c4ccc(Cl)cc4)c2=O)CC(C)(C)CC3=O)c1`, the survival was 69% (inactive).

For the molecule `Cc1ccc(C)c(N2CCN(S(=O)(=O)c3ccc4c(c3)OCCO4)CC2)c1`, the survival is 76% (inactive).

Regarding `NS(=O)(=O)c1ccc(CCNc2ncnc3c2cnn3-c2cccc(Cl)c2)cc1`, the survival was 93% (inactive).

Consider `Cc1ccc(S(=O)(=O)C2(C(=O)Nc3ccc(C(C)C)cc3)CC2)cc1`, for which the survival was 19% (active).

In the case of `O=C(COc1ccccc1F)Nc1ccc(Cl)c(-c2nc3ccccc3[nH]2)c1`, the survival was 33% (active).

On to `CCS(=O)(=O)N1CCc2cc(C(=O)Nc3cccc(NC(C)=O)c3)ccc21`, for which the survival is 42% (active).

Consider `CCCSc1nc2sc3c(c2c(=O)n1-c1ccccc1)CCC(C)C3` (stereo unspecified), for which the survival is 2% (active).

In the case of `CCOc1ccc(NC(=O)CSc2nnc(-c3ccc(OCC)cc3)o2)cc1`, the survival was 94% (inactive).

For the molecule `CC1CCN(C(=O)COc2ccc(C(C)C)cc2)CC1`, the survival is 86% (inactive).

On to `Cc1ccc(C(=O)Nc2ccc3oc(-c4ccc(C(C)(C)C)cc4)nc3c2)cc1`, for which the survival was 70% (inactive).

Regarding `COc1ccc(-c2cc(=O)oc3c4c(ccc23)OCN(Cc2ccccc2)C4)cc1`, the survival was 82% (inactive).

As for `Cc1ccc(NC(=O)c2ccc(-c3cccc(Cl)c3C)o2)cc1`, the survival was 1% (active).

As for `COc1ccc(CNCCC(c2ccc(C)cc2)c2ccco2)cc1` (stereo unspecified), the survival was 64% (inactive).

`c1ccc(Cn2nnnc2C(c2ccccc2)N2CCN(Cc3ccncc3)CC2)cc1` (stereo unspecified): the survival was 78% (inactive).

For the molecule `CC(C)CN1C(=O)c2ccc(Br)cc2C1=O`, the survival is 67% (inactive).

As to `Cc1ccc(OCC(=O)Nc2ccc(Cl)c(-c3nc4ccccc4[nH]3)c2)cc1C`, the survival is 43% (active).

Consider `Cc1ccc(C)c(NC(=O)Cn2c(=O)n(Cc3ccccc3)c(=O)c3oc4ccccc4c32)c1`, for which the survival is 62% (inactive).

In the case of `CN1C(=O)c2ccccc2Sc2ccc(NC(=O)N3CCN(c4cccc(Cl)c4)CC3)cc21`, the survival was 87% (inactive).

`CCCNC(=O)CSc1nc2nc(C)c(Cc3ccccc3Cl)c(C)n2n1`: the survival was 60% (inactive).

Take `CCn1nc(C)c(CCN(C)C(=O)Nc2ccc(C)c(Cl)c2)c1C`: the survival was 88% (inactive).

Regarding `CC1CN(C(=O)CCC(=O)NCc2ccc(F)cc2)c2cc(Cl)ccc2O1` (stereo unspecified), the survival is 80% (inactive).

Regarding `CCOc1ccc(NC(=O)Cn2cc(S(=O)(=O)N3CCN(c4ccccc4F)CC3)c3ccccc3c2=O)cc1`, the survival is 89% (inactive).

Regarding `CCCCN(CC)CCCNC(=O)c1cc2c(=O)[nH]c3ccccc3c2n1C`, the survival is 90% (inactive).

Consider `Cc1ccc(CNC(=O)c2c3c(nc4ccccc24)C(=O)N(C2CCCCC2)C3)cc1`, for which the survival is 91% (inactive).

For `COc1cc(-c2cc3n(C)c(C)c(CCC(=O)O)c(=O)n3n2)cc(OC)c1OC`, the survival was 94% (inactive).

In the case of `CCCCCSc1nnc(-c2ccc(Br)cc2)o1`, the survival was -1% (active).

With `C=CCN=C1SCC(=O)N1S(=O)(=O)c1ccc(C)cc1`, the survival was 60% (active).

For `COc1ccc(C2C=C(c3ccccc3)Nc3nc(NC(=O)/C=C/c4ccc(F)cc4)nn32)cc1` (stereo unspecified), the survival was 51% (inactive).

For `Cc1oc(-c2ccccc2F)nc1CS(=O)(=O)CC(=O)N1CCN(c2ccc(Cl)cc2)CC1`, the survival is 43% (active).

`CCc1ccccc1NC(=O)c1cc2nc(-c3ccc(OC)c(OC)c3)cc(C(F)(F)F)n2n1`: the survival was 52% (active).

As for `CCOc1cccc(NC(=O)C2CC(=O)N(CC)C(=Nc3ccc(F)cc3)S2)c1` (stereo unspecified), the survival is 17% (active).

In the case of `CCC(=O)Oc1c(Sc2ccc(Cl)cc2)c(C)nn1-c1ccccc1`, the survival was 13% (active).

As to `CC1=Nc2cc(C(=O)NC3CCCC3)ccc2Sc2ccc(Cl)cc21`, the survival is 77% (inactive).

As to `COc1cc(O)ccc1C1CC(=O)Nc2c1c(=O)nc(SCc1ccccc1C)n2C` (stereo unspecified), the survival was 93% (inactive).

Consider `COc1ccc(NC(=O)COc2ccc(S(=O)(=O)NC3CCCCC3)cc2)c(OC)c1`, for which the survival was 66% (inactive).

For `COc1ccc(CCNC(=O)CCn2c(=O)c3ccccc3n(Cc3c(C)cc(C)cc3C)c2=O)cc1OC`, the survival was 89% (inactive).

Take `COc1ccc(C(=O)Nc2ccccc2-c2nc3ccccc3s2)c(OC)c1`: the survival is 102% (inactive).

For `CCOC(=O)c1ccc(NC(=O)CC2Sc3ccc(C(F)(F)F)cc3NC2=O)cc1` (stereo unspecified), the survival is 78% (inactive).

As for `O=C1CSC(N(c2ccccc2)c2ccccc2)=N1`, the survival was 96% (inactive).

Consider `CCOC(=O)c1cccc(NC(=O)NCc2ccc3c(c2)CCN3C(=O)c2ccccc2)c1`, for which the survival is 116% (inactive).

As for `Cc1cccc(N2CCN(C(=O)c3ccc(NC(=O)c4nsc5ccccc45)cc3)CC2)c1C`, the survival was 76% (inactive).

`Cc1ccccc1OCCn1cc(C(=O)c2ccco2)c2ccccc21`: the survival was 44% (inactive).

For the molecule `O=S(=O)(Nc1cccc(C(F)(F)F)c1)c1ccc(NS(=O)(=O)c2ccc3c(c2)OCCO3)cc1`, the survival was 6% (active).

For the molecule `CCS(=O)(=O)Nc1cc(-c2cn3ccc(C)cc3n2)ccc1C`, the survival was 60% (inactive).

As for `CCn1c(C(=O)Nc2cc(Cl)ccc2C)cc2sc(Cl)cc21`, the survival was 77% (inactive).

For the molecule `COc1ccc(CCNC(=O)Cn2c(=O)n(-c3ccc(C)c(C)c3)c(=O)c3c(C)c(C)sc32)cc1OC`, the survival was 64% (inactive).

Consider `Cc1ccc(-n2nc(C(=O)N3CCN(c4cc(Cl)ccc4C)CC3)c(=O)n(C)c2=O)cc1`, for which the survival is 116% (inactive).

Turning to `Cc1ccc2c(=O)cc(C(=O)Nc3sc4c(c3C(=O)NCc3ccco3)CCC4)oc2c1`, the survival was 78% (inactive).

Consider `CCn1c(SC)nnc1C1CCCN(Cc2ccccc2)C1` (stereo unspecified), for which the survival was 100% (inactive).

On to `Cc1ccc(Cl)cc1NC(=O)C(=O)NCCc1sc(-c2ccc(F)cc2)nc1C`, for which the survival is 90% (inactive).

For the molecule `COc1ccccc1OC(C)C(=O)N1CCC(c2nc3ccccc3s2)CC1` (stereo unspecified), the survival is 2% (active).

For the molecule `CCc1ccc2occ(CC(=O)Nc3c(C(=O)c4ccccc4)oc4ccccc34)c2c1`, the survival is 95% (inactive).

Regarding `CCOc1ccc(CNC(=O)Cn2c(=O)c3cccn3c3ccc(F)cc32)cc1OC`, the survival is 47% (inactive).

Regarding `CCOc1cc2sc(N3CCC(C(=O)Nc4ccc(C(C)C)cc4)CC3)nc2cc1Br`, the survival was 75% (inactive).

In the case of `CCOC(=O)c1c(C)[nH]c(C)c1S(=O)(=O)N1CCCC(C(=O)Nc2cc(C)ccc2C)C1` (stereo unspecified), the survival is 83% (inactive).

Turning to `Cc1ccc(CSCCNC(=O)CN(c2cccc(C)c2C)S(=O)(=O)c2ccccc2)cc1`, the survival is 52% (inactive).

For the molecule `COc1ccc(Cl)cc1NC(=O)c1cc2ccccn2n1`, the survival was 124% (inactive).

Regarding `CC1CCCCN1C(=O)CSc1nc(C2CC2)nc2ccccc12` (stereo unspecified), the survival was 82% (inactive).

With `Cc1cc(C)n(CCCO)c(=O)c1C#N`, the survival is 86% (inactive).

Regarding `COc1ccc(N2CCN(CC(O)COc3ccccc3C(C)(C)C)CC2)cc1` (stereo unspecified), the survival was -8% (active).

In the case of `Cc1cc(Nc2ccc(C)c(C)c2)n2cnnc2n1`, the survival is 94% (inactive).

As for `Cc1ccc(C)c(NC(=O)Cn2cnc3nc4c(cc3c2=O)CCCC4)c1`, the survival was 89% (inactive).

On to `Cc1ccc(NC(=O)C2CCN(c3nnc(C)c4c(C)n(-c5ccccc5)nc34)CC2)cc1Cl`, for which the survival is 71% (inactive).

As to `CC(=O)N1CCc2cc(Br)cc(S(=O)(=O)CCC(=O)N3CCN(c4ccc(F)cc4)CC3)c21`, the survival is 67% (inactive).

On to `CC1=C(c2ccc(C)c(C)c2)S(=O)(=O)N=C1N1CCC(C(=O)N2CCC(C(N)=O)CC2)CC1`, for which the survival is -2% (active).
